# From PubChem
# D3 ag – activates the human D3 dopamine receptor; max activation, %; P35462; 0.58% of 410,000 active; D3R DiscoveRx beta-arrestin cells, luminescence, 90 min; in the data active = max activation above about 30%; note: 0% is about no effect
#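 Cells at 1500/well, incubated overnight, then treated with pinned compounds (dopamine as control) for 90 min at 37 degrees C. DiscoveRx reagent added for 30 - 60 minutes at room temperature; luminescence read.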
# GLP-1R agonist – activates the human GLP-1 receptor. Potency, µM (titrated, usually from 45.6 µM), for the others: top-dose activation, usual class: activators. HEK293 GLP-1R CRE-luciferase, luminescence, 4-6 h; cells express a hypersensitive GLP-1R form. P43220. 0.007% of 380,000 active; note: potency is the fitted concentration of half-maximal effect; % of control where 0% means no effect
# Target sequence (P43220 whole entry, looked up): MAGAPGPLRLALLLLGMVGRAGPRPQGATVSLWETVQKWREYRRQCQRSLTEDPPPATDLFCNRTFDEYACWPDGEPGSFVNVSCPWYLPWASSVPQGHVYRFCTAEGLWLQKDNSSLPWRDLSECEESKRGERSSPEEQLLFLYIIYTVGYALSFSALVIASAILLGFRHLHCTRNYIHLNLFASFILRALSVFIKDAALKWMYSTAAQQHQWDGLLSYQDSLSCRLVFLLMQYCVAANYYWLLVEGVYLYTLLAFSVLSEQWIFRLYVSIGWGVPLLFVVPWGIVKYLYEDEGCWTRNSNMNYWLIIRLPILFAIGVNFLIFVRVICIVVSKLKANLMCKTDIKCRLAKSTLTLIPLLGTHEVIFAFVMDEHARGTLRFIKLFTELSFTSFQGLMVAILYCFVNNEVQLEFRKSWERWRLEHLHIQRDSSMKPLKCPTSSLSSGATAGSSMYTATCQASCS
# GLP-1R inv ag – acts as inverse agonist at human GLP-1 receptor; P43220; HEK293 GLP-1R CRE-luciferase, luminescence, 24 h; GLP-1R form is constitutively active; Potency, µM (highest dose often 38.3 µM), for inactives: at the highest dose activity change, negative = inhibition, usual class: inhibitors; 1.6% of 410,000 active; note: potency is the fitted concentration of half-maximal effect; % is set by controls: 0 for no effect and ±100 for the full control effect; nearly all actives have a fitted effect of over 55% in size
#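 Inverse agonists were sought by their lowering of basal cAMP reporter luciferase output in HEK293 cells stably carrying constitutively active human GLP-1R, after 24 h compound treatment.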
# DRD3 antagonist – D3 dopamine receptor (human) antagonism | D3R cells, DiscoveRx beta-arrestin luminescence, antagonist mode; stronger effect = lower value | max response, negative = inhibition, % | 2.5% of 360,000 active | AID 652054; in the data active = max response below about -50%; inconclusive = no clear call, values can overlap the other calls; note: % is set by controls: 0 for no effect and ±100 for the full control effect
#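 Cells expressing the human receptor were seeded at 1500 cells/well, incubated overnight at 37 degrees C in 5% CO2, then exposed to library compounds with dopamine controls for 90 minutes at 37 degrees C before luminescent detection.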
# ClpP mod – qHTS Assay for Activators of ClpP; purified B. subtilis ClpP, FRET peptide cleavage, 20 min; Potency, µM (series often up to 57.5 µM), inactives show top-dose activity change, negative = active; 1.9% of 340,000 active; active = well fitted falling curve with a large enough effect; inconclusive = small, poorly fitted or top-dose-only effect; inactive = no such curve, though single readings can be large or run the other way; note: potency is the fitted concentration of half-maximal effect; the source files actives as falling curves though it sought activators and does not explain the sign; nearly all actives have a fitted effect of over 65% in size
# Target sequence (P80244 whole entry, looked up): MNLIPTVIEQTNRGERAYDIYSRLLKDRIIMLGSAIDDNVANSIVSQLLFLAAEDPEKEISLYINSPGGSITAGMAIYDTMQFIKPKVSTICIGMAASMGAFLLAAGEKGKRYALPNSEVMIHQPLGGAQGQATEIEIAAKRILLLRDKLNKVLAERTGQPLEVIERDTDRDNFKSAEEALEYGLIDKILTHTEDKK
#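 Purified B. subtilis ClpP, 10 microg/mL final in Tris/HCl pH8 with KCl, BSA, glycerol and Tween-20, cleaved an Abz/nitrotyrosine-quenched decapeptide. Fluorescence (ex 320, em 430) was read at 0 and 20 min at room temperature. Delta was normalized to 5.8 microM ADEP and DMSO/no-enzyme controls.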
# HEK293 tox – cytotoxicity in counter-screen for GLP-1R inverse agonists. 0.13% of 410,000 active. AID 624418. HEK293 cAMP-luciferase reporter cells, luminescence, 24 h. Potency, µM (series often up to 38.3 µM), inactives show at the top dose activity change, negative = inhibition, most hits filed as inhibitors;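 note: loss of luciferase light is scored as toxicity; potency is the fitted concentration of half-maximal effect; % is set by controls: 0 for no effect and ±100 for the full control effect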
#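 Quantitative HTS format, 1536 wells, 200 cells/uL seeded. Compounds: 23 nL, 24 h, 37 °C. Detection: luciferase reagent, luminescence at 12 min RT; decreased signal taken as cytotoxic.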
# * marks the source's active call; other numbers are inactive results; i = inactive; ? = inconclusive; nt = no result shown; + = active, no number; ! = not confirmed by another sample; [ ] = remark or other dose. A selection: hits, their analogues and other compounds. The true share with any hit is near 5.7%. Unless noted, calls come from the whole dose curve; as a rule, active = well fitted curve in the direction sought with a large enough effect; inconclusive = small, poorly fitted or top-dose-only effect, or another doubt; inactive = no such curve, though single readings can be large; an effect the other way counts as inactive or inconclusive.
SMILES,D3 ag,GLP-1R agonist,GLP-1R inv ag,DRD3 antagonist,ClpP mod,HEK293 tox
CC1(C)CC(C)(c2ccc(O)cc2O)N(c2ccc3ccccc3c2)C(=S)N1 (stereo not drawn),-23.8,-4.3%,?,-62.2*,-7.3%,?
CCOC(=O)C1(CCOc2ccccc2)CCN(Cc2cccc(OC)c2OC)CC1,-20.1,20.8%,10µM*,2.6,nt,-4.0%
COc1ccc(C(CNC(=O)COc2ccccc2)N2CCCCC2)cc1 (stereo not drawn),-28.6,-0.4%,1.2%,-115.8*,0.2%,12.7%
COc1cc(OC)cc(-c2nc3ccccc3c(=O)n2OC(=O)c2ccccc2C)c1,33.7*,0.0%,?,81.4,nt,?
Cc1ccc(-c2nc3cc(C)ccc3o2)cc1,2.4,-7.6%,-2.4%,21.2,31.6µM*,-7.7%
N#Cc1nc(-c2cccs2)oc1NCC1CCCO1 (stereo not drawn),4.6,-0.5%,73.3%,15.0,24.4%,-14.5%
O=C(N/N=C/c1ccc(F)c(F)c1)c1cc2c(s1)-c1ccccc1CC2,-0.5,-3.2%,7.8%,16.5,31.6µM*,9.2%
CSc1ccc(CN2CCSCC2)cc1,-3.3,0.3%,39.0%,-15.9,-0.3%,12.7%
Cc1nc2c(OCc3ccc(C(F)(F)F)cc3)cccn2c1N(C)CC1CC1,-27.7,-6.6%,?,-98.6*,-9.3%,-19.9%
CCOc1ccc(CN2CCN(Cc3[nH]c4ccc(OC)cc4c3C)CC2CCO)cc1 (stereo not drawn),-6.2,6.0%,12.6µM*,10.5,nt,-22.2%
CCOc1ccc(C(C(=O)NC2CCCC2)N(Cc2ccccc2)C(=O)c2nsc(Cl)c2Cl)cc1 (stereo not drawn),-9.3,-4.1%,10µM*,-21.0,0.2%,2.6%
ONC(=Nc1cccc(C(F)(F)F)c1)c1cccnc1,-2.5,-1.7%,1.8%,-63.1*,-1.2%,10.3%
COc1cc2c(C#N)c(N3CCc4ccccc4C3)nc(N)c2c(N)n1,1.7,2.2%,36.0%,-4.2,28.2µM*,1.7%
CCCCCCCCNS(=O)(=O)CCNCc1ccccc1,5.2,0.5%,?,-18.1,0.0%,13.7%
Cc1ccc(CNC(=O)c2nnn(Cc3ccc(F)cc3)c2N)cc1,-15.6,nt,-11.1%,nt,-1.3%,12.2%
Cc1ccc(C(=O)Nc2ccc(C)c(S(=O)(=O)Nc3ccccc3Cl)c2)s1,-3.3,-17.6%,?,-7.9,-10.2%,2.1%[1.53 µM]
COC(=O)CCC(=O)N(CCN(Cc1ccccc1)C(=O)CCC(=O)OC)Cc1ccccc1,-0.9,6.2%,20.3%,0.1,nt,-9.1%
Cc1ccc(CCNC(=O)c2cc3sccc3n2Cc2ccc(C)cc2)cc1,-21.7,-0.5%,?,nt,-29.5%,-6.1%
O=C(Nc1ccccn1)c1cc(-c2ccc(Cl)s2)nc2ccccc12,3.1,-2.5%,?,40.1,4.4%,-9.1%
COc1ccc(C#Cc2c(C=O)n(C)c3ccccc23)cc1,23.9,6.7%,?,26.5,-24.9%,85.4%
O=C(C(=Cc1ccc(F)cc1)C(=O)c1ccccc1)c1ccccc1,-8.0,-15.5%,?,-61.5*,7.1%,?
CCCCCCSc1cc(-c2nc3cc(C)ccn3c2NC2CCCCC2)ccc1OC,11.6,1.9%,?,0.0,4.7%,-3.8%
COc1cccc(CNc2nc(NC(C)C)nc3ccsc23)c1,-19.2,-0.5%,?,-3.0,-19.3%,-14.5%
COc1ccccc1NC(=O)CSc1nnnn1Cc1ccccc1,-5.3,12.5%,-24.5%,11.3,-7.6%,3.1%
CC(=O)Nc1cccc(NC(=O)c2cc3c(=O)n4cccc(C)c4nc3n2C)c1,-2.5,nt,-1.2%,nt,-17.9%,12.7%
SMILES,D3 ag,GLP-1R agonist,GLP-1R inv ag,DRD3 antagonist,ClpP mod,HEK293 tox
COc1ccc(S(=O)(=O)n2ccc(-c3cnc(-c4ccccc4)s3)n2)cc1,14.5,5.2%,-12.7%,0.0,28.2µM*,1.0%
Cc1ccc(C)c(S(=O)(=O)Nc2ccccc2C(=O)Nc2ccccc2N2CCOCC2)c1,-4.5,-7.4%,?,-57.4*,-7.4%,-1.4%
CC(C)(C)c1ccc(OCCCC(=O)Nc2cccc(S(=O)(=O)N3CCOCC3)c2)cc1,6.2,-1.9%,7.94µM*,-4.3,-1.6%,-16.3%
CCC(=O)Nc1cc(C)c(O)c(-c2nc3ncccc3o2)c1,0.9,nt,5.5%,nt,-3.7%,0.5%
CN(C)C=NC(=O)c1ccc(N2CCN(c3ncc(C(F)(F)F)cc3Cl)CC2)cc1,1.1,2.9%,11.6%,-7.4,25.1µM*,26.6%
CCOc1cc(C(=O)N/N=C/c2ccoc2)cc(OCC)c1OCC,-15.6,6.2%,6.5%,-70.4*,-0.8%,0.7%
CCN1CCCC1CNC(=O)c1cc2c(-c3cccc(OC)c3)nn(C)c2s1 (stereo not drawn),0.6,1.3%,?,-71.7*,31.6µM*,?
Cc1ccc(S(=O)(=O)c2cn(C)c3cc(N4CCN(C)CC4)c(F)cc3c2=O)cc1,-0.3,-1.0%,5.5%,-7.6,25.1µM*!,-15.1%
Cc1ccccc1CN1Cc2cccc3c2[C@H](C=CC3)CC1=O,nt,nt,nt,nt,2.3%,nt
CCN(CC(=O)NCc1cccs1)C(=O)/C=C/c1cc(OC)c(OC)c(OC)c1,1.8,-3.2%,25.3%,-8.3,15.8µM*,8.6%
Cc1nc(Cn2c3ccc(NC(=S)NC4CCCCC4)cc3c(=O)n2C)cs1,-8.6,-5.1%,-11.7%,0.0,4.1%,5.7%
O=C1CC(=C(c2ccccc2)c2ccccc2)C(=O)N1CCN1CCN(c2cccc(Cl)c2)CC1,6.2,-0.6%,?,0.0,25.1µM*,17.4%
CC(C)Oc1ccccc1OC1(C)CCN(Cc2ccc(OC(F)(F)F)cc2)C1 (stereo not drawn),-13.8,-7.8%,-23.3%,-24.1,0.6%,1.6%
CCC1CN(C(=O)N2CCC(C(=O)NCc3cc(OC)ccc3OC)CC2)c2ccccc2O1 (stereo not drawn),4.7,nt,2.6%,nt,0.4%,0.3%
O=C(COc1ccccc1Cl)Nc1ccc(N2CCCC2)cc1,4.0,14.3%,48.3%,3.1,-3.9%,-21.0%
O=[N+]([O-])c1ccccc1C=NNC(=S)NN=Cc1ccccc1[N+](=O)[O-],-23.1,13.2%,?,-58.2*,nt,?
CN(C)CCCNc1ncnc2c1c(-c1ccccc1)cn2-c1ccccc1,2.8,11.3%,3.98µM*,-16.7,-5.1%,?
